Values joined by “and” are separate entries in the source; they are usually repeats but may differ in a detail not shown here. Equal entries are not always repeated. Records with an inconclusive call do not appear. Values without a mark were called inactive. Active and inactive are the calls of the source. The call rests on the fitted dose curve; in most records, active means well fitted cell-killing curve with a large enough effect; inconclusive means small, poorly fitted or top-dose-only effect; inactive means flat fitted curve, though single readings scatter.
Assay: Cell Viability - LYMP2-006 (AID 978); further: nearly all actives have a fitted effect of over 60% in size
Conditions: LYMP2-006 lymphoblastoid cell viability, qHTS; series mostly up to 92.2 µM; activity change, negative = cytotoxicity: at the top concentration
Description: NIH Chemical Genomics Center [NCGC]
NIH Molecular Libraries Screening Centers Network [MLSCN]
National Institutes of Environmental Health Sciences [NIEHS]
National Toxicology Program [NTP]
We have developed a 1536-well cell-based assay for quantitative high throughput screening (qHTS) against a number of cell lines to determine in vitro cytotoxicity of small molecules. This particular assay uses a human lymphoblastoid cell line (LYMP2-006) purchased from Coriell Institute for Medical Research.
NCGC Assay Protocol Summary:
The CellTiter-Glo luminescent cell viability assay (Promega) is a homogeneous method to measure the number of viable cells in culture. The end point readout of this assay is based on quantitation of intracellular ATP, an indicator of metabolic activity, using the luciferase reaction. Luciferase catalyzes the oxidation of beetle Luciferin to oxyluciferin and light in the presence of ATP. The luminescent signal is proportional to amount of ATP present.
Using the CellTiter-Glo luminescent cell viability assay, the amount of cellular ATP was measured in the lymphoblastoid cell line with complete culture medium following compound treatment for 24 hours. The assay was performed in opaque white Kalypsys 1536-well plates. In the screen, tetraoctylammonium bromide was used as positive control. Library compounds were measured for their ability to cause acute toxicity in the cell line, as reflected by a decrease in intracellular ATP levels, in a concentration-dependent manner. […] AC50 values were determined from concentration-response data modeled with the standard Hill equation.
qHTS protocol for CellTiter Glo lymphoblastoid cellular assay
[Step] [Parameter] [Value] [Description]
1. Reagent; 5 uL; 2500 lymphoblastoid cells/well
2. Time; 5 hr; 37 C incubation
4. Controls; 23 nL; Tetraoctylammonium bromide 6.4pM to 92 uM
5. Time; 24 hr; 37 C incubation
6. Reagent; 5 uL; CellTiter Glo reagent
7. Time; 30 min; Room Temperature
8. Detection; Luminescence; Viewlux plate reader
Keywords: cell viability, cytotoxicity, lymphoblastoid cell line, luminescence, NTPHTS, NTPHTS_NCGC, NIEHS, DSSTox, MLSMR, MLSCN, NIH Roadmap, qHTS, NCGC
On the % scale 0 is the no-effect control and ±100 the full control effect; potency means the concentration at half of the fitted maximal effect.

For `N[C@@H](Cc1ccc(N(CCCl)CCCl)cc1)C(=O)O`, the Potency was 39.8 µM (active).
In the case of `Oc1cccc2cccnc12`, the Potency is reported as 25.1 µM (active) and 15.8 µM (active).
With `CC(COc1ccccc1)N(CCCl)Cc1ccccc1` (stereo unspecified) the Potency was 50.1 µM (active).

In order of rising “activity change, negative = cytotoxicity” value:
1. CCOP(=S)(OCC)Oc1cc(C)nc(C(C)C)n1  -18.5%
2. OCCOc1ccccc1  -4.59%
3. c1ccc2c(c1)Nc1ccccc1S2  -2.46%
4. NCC(O)c1ccc(O)cc1 (stereo unspecified)  -1.18%
5. Oc1ccc(Cl)cc1Cc1ccccc1  0.192%
6. CCCC(C)(COC(N)=O)COC(=O)NC(C)C (stereo unspecified)  1.23%
7. CNCC(O)c1ccc(O)cc1 (stereo unspecified)  3.65%
8. Oc1ccccc1-c1ccccc1  6.13%
